Assay outcomes: PubChem BioAssay, several laboratories
Compounds with a hit are over-represented: about 3% of the library has one in this group of screens.
Vc quorum ag = induces V. cholerae light production without autoinducers; activation, % at 18.7 µM; hit rate 0.16% among 350,000; V. cholerae BH1578 lux reporter, luminescence, 6 h; in the data active means activation mostly above about 9.7%, no sharp cut-off
GDH-TPI inh = GDH-TPI coupled enzyme inhibition counter-screen | AID 588335 | hit rate 1.2% among 360,000 | inhibition, % at 4.8 µM | GDH-TPI coupled enzyme counterscreen, NADH absorbance; in the data active means inhibition above about 30%
BioA inh = inhibitors of Mycobacterium tuberculosis BioA enzyme. purified M. tuberculosis BioA enzyme, plate reader. hit rate 0.096% among 360,000. inhibition, % at 9.99 µM; in the data active means inhibition above about 40%
FBA Mtb inh = inhibitors of M. tuberculosis fructose-bisphosphate aldolase | P9WQA3 | purified M. tuberculosis FBA, fluorescence read-out | inhibition, % at 1 µM | hit rate 2.3% among 360,000; in the data active means inhibition above about 27%
Target sequence (P9WQA3 whole entry, looked up): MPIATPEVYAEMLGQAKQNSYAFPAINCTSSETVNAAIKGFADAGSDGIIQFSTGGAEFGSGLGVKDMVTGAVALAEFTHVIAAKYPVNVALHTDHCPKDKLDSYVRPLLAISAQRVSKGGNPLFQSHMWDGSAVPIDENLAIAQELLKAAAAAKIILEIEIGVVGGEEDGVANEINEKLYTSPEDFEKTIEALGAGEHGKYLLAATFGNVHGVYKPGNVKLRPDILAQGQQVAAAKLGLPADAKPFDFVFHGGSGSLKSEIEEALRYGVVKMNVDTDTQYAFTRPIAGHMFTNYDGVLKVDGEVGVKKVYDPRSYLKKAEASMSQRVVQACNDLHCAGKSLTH
Of the large screens only hits and unclear results are named; the others gave an inactive call; ! = not confirmed by another sample.

O=[N+]([O-])c1ccc(SCCc2ccncc2)cc1	GDH-TPI inh 42!
COCC(=O)Nc1ccc2c(c1)C(=O)N(C)[C@H]1CC[C@@H](CC(=O)NC3CCCC3)O[C@H]1CO2	none (no result: Vc quorum ag, GDH-TPI inh, FBA Mtb inh)
O=C(Nc1sc(-c2ccccc2)cc1C(=O)O)c1ccccc1	GDH-TPI inh 34.6
Cc1c(N=Nc2ccc(O)cc2)c(=O)n(-c2ccccc2)n1C	none (no result: BioA inh)
CCCC(C)C(=O)Nc1ccc(Cl)cn1 (centres undefined)	GDH-TPI inh 31
Cc1ccc(/C=C/C(=O)Nc2ccc(S(=O)(=O)Nc3ncccn3)cc2)cc1	none (no result: BioA inh)
Cc1cc(/C=C2/NC(=O)NC2=O)c(C)n1-c1ccc(N2CCOCC2)cc1	GDH-TPI inh 34
CCOC(=O)C1CCC(C(=O)OCC)N1c1ccc(C=O)cc1 (centres undefined)	GDH-TPI inh 32.7
COC(=O)c1ccccc1-c1ccc(C=O)o1	none (no result: BioA inh)
CCOc1ccc(-n2ccc(=O)c(C(=O)Nc3ccc(S(=O)(=O)Nc4nccs4)cc3)n2)cc1	GDH-TPI inh 33
CNC(=O)C[C@H]1CC[C@@H]2[C@@H](COc3ccc(NC(=O)C4CCCCC4)cc3C(=O)N2C)O1	none (no result: Vc quorum ag, GDH-TPI inh, FBA Mtb inh)
CC(=O)Nc1nc(-c2ccccc2)cc(-c2ccco2)c1C#N	FBA Mtb inh active
N#C/C(=C(/O)CSc1ccccc1C(=O)O)c1nc2ccccc2s1	GDH-TPI inh 73.4
Cc1ccc2c(c1)CC1(CN2C)C(=O)NC(=O)N(c2ccccc2C)C1=O (centres undefined)	none
C[C@@H]1CN([C@H](C)CO)C(=O)c2cc(-c3ccc(F)cc3)cnc2O[C@@H]1CN(C)C(=O)c1ccccc1F	none (no result: Vc quorum ag, GDH-TPI inh, FBA Mtb inh)
COc1ccc(/C=N/NC(=S)Nc2cccc(C(=O)O)c2)cc1OC	GDH-TPI inh 50 (no result: BioA inh)
COc1ccc(-c2cc3c(c(-c4ccc(Oc5ccccc5)cc4)n2)[Si](C(C)C)(C(C)C)OC3)cn1	none (no result: Vc quorum ag, GDH-TPI inh, FBA Mtb inh)
Cc1ccc(-c2nc(C#N)c(NCC3CCCO3)o2)cc1 (centres undefined)	FBA Mtb inh 179.7 (no result: BioA inh)
S=c1nc(-c2ccccc2)n(CCCn2ccnc2)c2c1CCCC2	GDH-TPI inh 41
CN1CCN(C(=O)C[C@@H]2CC[C@H]3[C@@H](COC[C@H](O)CN3C(=O)C3CC3)O2)CC1	none (no result: Vc quorum ag, GDH-TPI inh, FBA Mtb inh)
O=[N+]([O-])c1ccc(O)c(/C=N/Nc2ccc(Cl)nn2)c1	GDH-TPI inh 33.4
c1ccc2oc(-c3ccc4c(c3)CNCc3cnnn3-4)cc2c1	FBA Mtb inh active (no result: Vc quorum ag, GDH-TPI inh)
CC(C)NC(=O)N(C)C[C@H]1Oc2ccc(NS(=O)(=O)c3ccc(F)cc3)cc2CC(=O)N([C@@H](C)CO)C[C@@H]1C	none (no result: Vc quorum ag, GDH-TPI inh, FBA Mtb inh)
COCCNc1nc(Oc2ccccc2)c2sccc2n1	none
COc1cccc(-c2ccc(C#N)c(OC(=O)c3c(Cl)cccc3Cl)n2)c1	none (no result: BioA inh)
Nc1ccc(-c2nc3c(ccc4ccccc43)[nH]2)cc1	GDH-TPI inh 42, FBA Mtb inh active
CCC(NC(=O)Cc1c(C)c2cc3c(cc2oc1=O)OC(C)(C)CC3)C(=O)O (centres undefined)	FBA Mtb inh active
COc1ccc(S(=O)(=O)N(C)C[C@@H]2OCCCC[C@H](C)Oc3ccc(NS(=O)(=O)c4cn(C)cn4)cc3C(=O)N([C@@H](C)CO)C[C@H]2C)cc1	none (no result: Vc quorum ag, GDH-TPI inh, FBA Mtb inh)
CCCNC(=O)N1[C@@H]2CN(C(=O)c3ccccc3)c3ccccc3[C@@H]2[C@@H]1CO	none (no result: Vc quorum ag, GDH-TPI inh, FBA Mtb inh)
C[C@H](CO)N1C[C@H](C)[C@H](CN(C)C(=O)C2CCOCC2)Oc2ncc(-c3cccnc3)cc2C1=O	none (no result: Vc quorum ag, GDH-TPI inh, FBA Mtb inh)
O=C(/C=C/c1ccc(Cl)cc1)N1CCN(c2ccccn2)CC1	none (no result: BioA inh)
CCc1cc(=O)oc2c3c(cc(OCC(=O)NCc4cccnc4)c12)OC(C)(C)CC3	FBA Mtb inh active
O=C(COc1ccc2c3c(c(=O)oc2c1)CCC3)NCc1ccncc1	none
COc1ccc(C2Nc3cc(OC)ccc3-n3cccc32)cc1 (centres undefined)	GDH-TPI inh 33.8
CC(/C=C/c1ccccc1)=N\Nc1nc(-c2ccccc2)cs1	GDH-TPI inh 32
COc1ccc(OC)c(NC(=O)CSc2nc3scc(C)c3c(=O)[nH]2)c1	none
CO[C@H]1CN(C)C(=O)c2cc(NS(=O)(=O)c3cn(C)cn3)ccc2OC[C@@H](C)N(C)C[C@@H]1C	none (no result: Vc quorum ag, GDH-TPI inh, FBA Mtb inh)
Nc1nc(N)c2nc(-c3ccccc3)c(N)nc2n1	GDH-TPI inh 33 (no result: FBA Mtb inh)
Cc1cccc(C(C)Nc2ccc([N+](=O)[O-])cn2)c1 (centres undefined)	GDH-TPI inh 31 (no result: Vc quorum ag)
Cc1ccc(S(=O)(=O)N[C@@H]2CC[C@@H](CCNC(=O)C3CCCC3)O[C@@H]2CO)cc1	none (no result: Vc quorum ag, GDH-TPI inh, FBA Mtb inh)
CCn1c(/C=C/c2cc[n+](C)cc2)nc2ccccc21	none
N=c1c(C(=O)NCCc2ccccc2)cc2c(=O)n3ccccc3nc2n1CCCN1CCOCC1	FBA Mtb inh 145.5
O=c1oc2c(CN3CCOCC3)c(O)ccc2c2c1CCC2	FBA Mtb inh active
C[C@@H]1CN([C@@H](C)CO)C(=O)c2cc(NS(=O)(=O)c3cn(C)cn3)ccc2O[C@H]1CN(C)S(=O)(=O)c1ccc(Cl)cc1	none (no result: Vc quorum ag, GDH-TPI inh, FBA Mtb inh)
